Inconclusive results are not listed. Active and inactive are the calls of the source. How the source made its calls: active means hit-call score of the fitted dose curve at least 0.9, where 1 is the maximum; inconclusive means response in the unintended direction; inactive means score below 0.9.

The experiment can be described thus: ATG_XTT_Cytotoxicity: Cytotoxicity Assessment in the Attagene TRANS-FACTORIAL HepG2 Assay (AID 2283584).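 On AC50: cells exposed to compound for 24 h before reading.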 The protocol: ATG_XTT_Cytotoxicity is a cell-based, single-readout assay that uses HepG2, a human liver cell line, with measurements taken at 24 hours after chemical dosing in a 24-well plate.ATG_XTT_Cytotoxicity is one of one assay component(s) measured or calculated from the ATG_XTT_Cytotoxicity assay. It is designed to make measurements of cell number, a form of viability reporter, as detected with […] signals by XTT cytotoxicity assay technology.Data from the assay component ATG_XTT_Cytotoxicity was analyzed into 1 assay endpoint. This assay endpoint, ATG_XTT_Cytotoxicity, was analyzed in the positive analysis fitting direction relative to DMSO as the negative control and baseline of activity. Using a type of viability reporter, loss-of-signal activity can be used to understand changes in the viability. Furthermore, this assay endpoint can be referred to as a primary readout, because the performed assay has only produced 1 assay endpoint. To generalize the intended target to other relatable targets, this assay endpoint is annotated to the cell cycle intended target family, where the subfamily is cytotoxicity.
Human liver HepG2 cells are transiently transfected with multiple reporter transcription units (MRTUs) in 6-well plates using FuGene 6 reagent (Roche; 3 ml FuGene/1 mg DNA). The MRTU constructs are regulated by a cis-regulating element (promoter). […] A major difference between the CIS and TRANS system is that in CIS activities of endogenous TFs are measured, whereas the TRANS assay evaluates changes in activities of exogenous, chimeric NR-Gal4 proteins. […] At the end of 24 hour incubation, total RNA was isolated using TriZol reagent (Invitrogen). The isolated RNA is then reverse-transcribed using oligo(dT) primer and Mo-MLV reverse transcriptase (Invitrogen) with DNAse I (Ambion) treatment for 30 min. The one-tenth of the produced cDNA was amplified by PCR using Taq DNA polymerase (Invitrogen) and two reporter sequence-specific primers. The PCR products were fluorescently labeled by primer extension with 6-arboxyfluorescein (6-FAM) 5'-labeled reporter sequence-specific primer (2 min at 95 C, 20 s at 68 C and 10 min at 72 C) and these products were digested with 5U of HpaI (New England Biolabs) for 2h at 37 C. The fragments were purified using Qiaquick PCR columns (Qiagen), analyzed on an ABI 3130xL genetic analyzer (Applied Biosystems) with peak positions identified by using a set of X-rhodamine (ROX)-labeled MapMarker1000 molecular weight standards (BioVentures). The raw capillary electrophoresis data was processed using Attagraph software (Attagene).
In the case of `O=C=Nc1ccccc1`, the compound was classed as inactive.
Still for that read-out and setting: for `BrCBr` the value was “inactive”.
On to `COc1ncc(F)c2nc(S(=O)(=O)Nc3c(F)cccc3F)nn12`, for which the compound was called inactive.
On the same count and under the same terms, for `CC(C)(O)C#N` the value was “inactive”; for `C=CC(=O)OCC(CC)CCCC` (stereo not given), “inactive”; for `CC=Cc1ccc2c(c1)OCO2`, “inactive”.
Same read-out and setting: for `C=CC(=O)OCCCCOC(=O)C=C` the value was “inactive”; for `N#CCCCCC#N`, “inactive”; for `C=CC(=O)OCCO`, “inactive”.
Same read-out and setting: for `Cc1ccc(C)c2ccccc12` the value was “inactive”.
Take `[Cl][Sb]([Cl])[Cl]`: the outcome was inactive.
The same measure, in the same setting: for `CCC(C)c1cc(C(C)(C)C)cc(-n2nc3ccccc3n2)c1O` (stereo not given) the value was “inactive”; for `O=[N+]([O-])O`, “inactive”.
Still for that read-out and setting: for `Cc1cc(C)c(C2=C(OC(=O)CC(C)(C)C)C3(CCCC3)OC2=O)c(C)c1` the value was “inactive”.
As for `O=[N+]([O-])c1cc(C(F)(F)F)c(Cl)c([N+](=O)[O-])c1Cl`, the AC50 was 57.7 µM (active).
For the compound `CCCCCCC1CCOC1=O` (stereo not given), the compound was classed as inactive.
Same read-out and setting: for `CN(C)CCC#N` the value was “inactive”; for `CCCC=NO`, “inactive”.
On the same count and under the same terms, the result for `CCCCCCCCCCCC#N` reads “inactive”; that for `O=c1c2ccccc2c(=O)c2c1cc(Cl)c1[nH]c3c([nH]c12)c(Cl)cc1c(=O)c2ccccc2c(=O)c13`, “inactive”; that for `O=C(NCNC(=O)NC1C(=O)NC(=O)N1CO)NC1C(=O)NC(=O)N1CO` (stereo not given), “inactive”.
Take `CCCOC(=O)c1ccccc1C(=O)OCCC`: the call was inactive.
Still for that read-out and setting: the result for `CC(C)(c1cc(Cl)c(O)c(Cl)c1)c1cc(Cl)c(O)c(Cl)c1` reads “inactive”; that for `O=C(O)CCl`, “inactive”.
Still for that read-out and setting: for `CC(Cc1ccc(C(C)(C)C)cc1)CN1C[C@@H](C)O[C@@H](C)C1` (stereo not given in full) the value was “inactive”; for `Nc1cc(Cl)cc(Cl)c1`, “inactive”.
For `Nc1ccccc1C(=O)Oc1ccc2ccccc2c1`, the outcome was inactive.
The same measure, in the same setting: for `CC(=O)C=Cc1ccccc1` the value was “inactive”.
Still for that read-out and setting: the result for `C[N+](C)(C)CC(=O)[O-]` reads “inactive”.
On the same count and under the same terms, the result for `O=C(CCN1CC1)OCC(CO)(COC(=O)CCN1CC1)COC(=O)CCN1CC1` reads “inactive”; that for `CNC(=N[N+](=O)[O-])NCC1CCOC1` (stereo not given), “inactive”; that for `CCOC(=O)COc1ccc(Cl)cc1Cl`, “inactive”.
For the compound `CN1C(=O)CCS(=O)(=O)C1c1ccc(Cl)cc1` (stereo not given), the result was inactive.
On the same count and under the same terms, for `CCOC(=O)C1OC1(C)c1ccccc1` (stereo not given) the value was “inactive”.
Consider `O=C(O)C(Br)Br`, for which the compound was called inactive.
The same measure, in the same setting: the result for `CCc1cccc(C)c1N(C(=O)CCl)[C@@H](C)COC` reads “inactive”.
As to `O=[N+]([O-])O.O=[N+]([O-])O.[Cd]`, the AC50 was 12.3 µM (active).
`O=C1Nc2ccc(Cl)cc2C(c2ccccc2)=NC1O` (stereo not given): the compound was classed as inactive.
Same read-out and setting: for `CC1CCCC1.[C-]#[O+].[C-]#[O+].[C-]#[O+].[Mn]` the value was “inactive”; for `CCC1CCC(=O)O1` (stereo not given), “inactive”.

Values taken from PubChem BioAssay (EPA / NIEHS).
